# High-throughput results as filed in PubChem BioAssay.
# Hits are enriched below; roughly 10% of the tested compounds scored in any of these assays.
# Six1-Eya2 blk – qHTS Assay for Inhibitors of the Six1/Eya2 Interaction; activity change, % (test concentration not listed); hit rate 0.56% among 360,000; AlphaScreen GST-Six1/His-Eya2 binding, biochemical; hits give low values; Homeobox protein SIX1 (Homo sapiens) + Protein phosphatase EYA2 (Homo sapiens), …; in the data active = activity change below about -65%; inconclusive = mostly about -30% to -63%; note: % is set by controls: 0 for no effect and ±100 for the full control effect
#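 Six1/Eya2 binding was read as AlphaScreen signal after compounds were pinned into GST-Six1 plus His-tagged Eya2 (5X stock 250/500 nM) in pH 8.0 Tris/NaCl/TCEP buffer, beads added, then incubated 1 h, 37 C, dark.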
# JMJD2A Tudor – qHTS Assay for Inhibitors of JMJD2A-Tudor Domain. hit rate 4.4% among 390,000. AlphaScreen JMJD2A-Tudor / H3K4me3 peptide binding. Lysine-specific demethylase 4A (Homo sapiens), O75164. Potency, µM (top dose mostly 114 µM), inactives show at the top dose activity change, negative = inhibition, usual class: inhibitors; note: potency is the fitted concentration of half-maximal effect; % is set by controls: 0 for no effect and ±100 for the full control effect; nearly all actives have a fitted effect of over 50% in size
# G9a block – qHTS Assay for Inhibitors of Histone Lysine Methyltransferase G9a | hit rate 8.8% among 350,000 | AID 504332, 2011 | Potency, µM (top dose mostly 102 µM), for inactives: at the top dose activity, negative = inhibition, most hits filed as inhibitors | G9a H3K9 monomethylation, AlphaScreen, 2 h | Histone-lysine N-methyltransferase EHMT2 (Homo sapiens), Q96KQ7; note: potency is the fitted concentration of half-maximal effect; % is set by controls: 0 for no effect and ±100 for the full control effect; nearly all actives have a fitted effect of over 75% in size
#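 Enzyme 20 nM + cpd, 15 min RT; add b-H3K9 pep 500 nM / SAM 20 uM; 2 h RT; anti-H3K9me1 Ab 0.5 ug/mL + SA donor / anti-rabbit acceptor beads 20 ug/mL each, 10 min; AlphaScreen read.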
# BAZ2B inh – qHTS Assay for Inhibitors of BAZ2B; Potency, µM (top dose mostly 114 µM), without a hit: at the highest dose activity change, negative = inhibition, actives largely listed as inhibitors; AlphaScreen BAZ2B-H3K14Ac peptide displacement; hit rate 4.4% among 360,000; Bromodomain adjacent to zinc finger domain protein 2B (Homo sapiens), Q9UIF8; note: potency is the fitted concentration of half-maximal effect; % is set by controls: 0 for no effect and ±100 for the full control effect; nearly all actives have a fitted effect of over 60% in size
#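 BAZ2B 50 nM plus b-H3(5-23)K14Ac 50 nM, PBS pH 7.4/0.01% Tween-20, 30 min RT; compound added (max 110 uM), 30 min RT; streptavidin donor/Ni-chelate acceptor beads 10 ug/mL final, 20 min dark; AlphaScreen read.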
# CtBP-E1A inh – qHTS Assay for Inhibitors of the CtBP/E1A Interaction. CtBP / adenovirus E1A interaction (AlphaScreen). AlphaScreen GST-E1A/His-CtBP binding, 1536-well; hits give low values. activity change, % (concentration not given with the values). hit rate 0.49% among 340,000. AID 651724, 2012; in the data active = activity change below about -65%; inconclusive = mostly about -30% to -63%; note: % is set by controls: 0 for no effect and ±100 for the full control effect
#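 GST-E1A and His-tagged CtBP (125 nM each as 5X stock) were preincubated with pin-transferred compound for 2 h at 37 °C in the dark, then glutathione donor and nickel acceptor beads were added for 1 h before AlphaScreen reading.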
# HP1b chromo inh – HTS for Inhibitors of HP1-beta Chromodomain Interactions with Methylated Histone Tails | Potency, µM (highest dose often 114 µM), for the others: at the top dose activity change, negative = inhibition, hits mostly inhibitors | hit rate 0.56% among 390,000 | AID 540317, 2011 | AlphaScreen HP1-beta / biotin-H3K9me3 peptide binding | Chromobox protein homolog 1 (Homo sapiens), P83916; note: potency is the fitted concentration of half-maximal effect; nearly all actives have a fitted effect of over 70% in size
#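 AlphaScreen: HP1-beta (50 nM) preformed 30 min with biotin-H3(1-18)K9me3 peptide (50 nM) in PBS pH 7.4, 0.01% Tween-20. Compound added for 30 min at RT, then streptavidin donor/nickel chelate acceptor beads (10 ug/mL) for 30 min.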
# Numbers without * were called inactive; ? = inconclusive; · = not tested or not shown; ! = not active in a repeat; [ ] = another dose, or the depositor's remark. Unless noted, calls come from the whole dose curve; as a rule, active = well fitted inhibition curve with a large enough effect; inconclusive = small, poorly fitted or top-dose-only effect; inactive = no such curve, though single readings can be large or run the other way.
SMILES,Six1-Eya2 blk,JMJD2A Tudor,G9a block,BAZ2B inh,CtBP-E1A inh,HP1b chromo inh
Cc1nc(NC(=O)c2ccccc2)sc1-c1csc(Nc2cccc(Cl)c2)n1,·,·,50µM*,?,·,·
O=C(NNc1ccccc1[N+](=O)[O-])Nc1ccc(F)cc1F,-4,-27%,32µM*,-15%,-1,6%
Cc1cc2oc(=O)cc(-c3ccccc3)c2c(C)c1-c1ccoc1,·,·,-7%,·,·,·
CCc1noc(C)c1C(=O)N1CCN(S(=O)(=O)c2ccc(C(C)=O)cc2)CC1,9,-10%,40µM*,11%,3,12%
CCOc1ccccc1-n1nnc(-c2nc(-c3ccccc3)no2)c1N,·,-7%,-1%[59 µM],-8%,·,34%
Cc1ccc(C(=O)OCC(=O)Nc2ccc(N3CCOCC3)cc2)cc1,-8,-10%,?,11%,6,22%
CC1(C)Cc2c(c(N3CCOCC3)nc3sc4c(NCc5ccccc5)nnnc4c23)CS1,-3,-10%,-46%[59 µM],-22%,-1,2%
COCCn1c(C)cc(C(=O)COC(=O)c2cccc(O)c2)c1C,-11,-24%,?,?,-6,-6%
O=c1c2c3c(sc2n(Cc2cc(=O)n4ccccc4n2)c(=O)n1-c1ccccc1)CCC3,·,-12%,-5%[59 µM],-1%,·,42%
COc1cc(/C=C2\SC(=S)N(NC(=O)c3ccccc3O)C2=O)ccc1O,?,20µM*,-29%[2.33 µM],28µM*,?,?
Cc1ccc(NC(=O)c2c(C)oc3ccc(O)c(CN(C)Cc4ccccc4)c23)c(C)c1,·,-19%,-34%[59 µM],-38%,·,-6%
CN(C)CCNC(=O)C(=O)NCC(c1cccnc1)N1CCN(c2ccccc2)CC1 (stereo not given),·,-27%,-9%[59 µM],-10%,·,7%
CC(C)n1c(C(O)c2ccc3c(c2)OCO3)nc2ccccc21 (stereo not given),-1,-30%,71µM*,-32%,4,9%
O=c1[nH]c(C(Cl)Cl)nc2sc3c(c12)CCN(Cc1ccccc1)C3,-16,79µM*,8.9µM*,?,0,27%
COc1ccc(OC)c(NC(=S)N(CCc2c(C)[nH]c3ccc(C)cc23)Cc2cccs2)c1,-22,?,45µM*,?,-16,7%
CCN(CCCNC(=O)CCCn1c(=O)[nH]c2ccccc2c1=O)c1cccc(C)c1,-15,-28%[57.1 µM],13µM*,?,-7,-12%
O=C(O)c1cc([N+](=O)[O-])c(Sc2nc3ccccc3[nH]2)c([N+](=O)[O-])c1,?,-7%,40µM*,-7%,·,26%
O=C(/C=C/c1ccc(Cl)cc1)N1CCC(c2nc3ccccc3o2)CC1,·,-4%,3%[59 µM],?,·,75%
O=C(NCc1ccc2c(c1)CCN2C(=O)c1ccncc1)c1ccc(Cl)cc1,·,-17%,5%[59 µM],-9%,·,19%
COc1ccc(Nc2c(-c3ccc(OC)cc3)nc3cnccn23)cc1,-11,?,?,?,·,-10%
C=C(C)C(=O)Nc1cccc(C2=NOC3(C2)C[C@@H](C(N)=O)N(C(=O)c2ccc(OC)cc2)C3)c1 (stereo not given in full),-22,2.8µM*,?,1.8µM*,·,3.2µM*
COc1cccc(CNC(=O)c2ccc(CN3CC(=O)N4CCCCC4C3=O)cc2)c1 (stereo not given),·,-7%,-19%[59 µM],0%,·,-6%
Cc1ccc2oc(-c3cc(NC(=O)Cc4ccccc4)ccc3Cl)nc2c1,·,-4%,-32%[59 µM],0%,·,21%
Cc1ccc(CNC(=O)CSc2nc3c(sc4ccccc43)c(=O)n2CCCOC(C)C)cc1,·,-10%,6%[59 µM],1%,·,16%
CCOc1ccccc1-c1nnc2n1N=C(c1ccccc1OC)CS2,·,-28%,·,·,·,·
SMILES,Six1-Eya2 blk,JMJD2A Tudor,G9a block,BAZ2B inh,CtBP-E1A inh,HP1b chromo inh
Cc1ccc(C(=O)C(OC(=O)CNC(=O)COc2ccccc2C)c2ccccc2)cc1 (stereo not given),·,-12%[57.1 µM],·,·,·,14%[57 µM]
Cc1cccc(NC(=S)NCC2CCCO2)c1 (stereo not given),-6,-5%[11.4 µM],50µM*,-2%,-3,42%
CCCCN1C(=O)C(O)=C(C(C)=O)C1c1ccc(OC)cc1OC (stereo not given),6,50µM*,?,50µM*,-9,4%
N=c1n(CCN2CCCC2)c2ccccc2n1CC(O)c1ccco1 (stereo not given),0,-18%,?,?,-3,1%
Nc1ccc2nc(SCC(=O)N3CCN(c4ccccc4)CC3)sc2c1,-12,-31%,50µM*,?,0,4%
Cn1nnnc1SCC(=O)Nc1ccc(Br)cc1Br,0,-7%,·,·,-1,16%
Cc1ccccc1-n1c(C)n[nH]c1=S,-4,20µM*,22µM*,9%[57.1 µM],-7,-4%
O=c1c2nccnc2[nH]c(=S)n1Cc1ccccc1,8,-1%,40µM*,·,3,67%
Cc1ccc(NC(=O)C2=CC(c3ccc(C)cc3)=NS(=O)(=O)N2C)cc1,-16,?,40µM*,1%,-7,3%
O=S1(=O)N=C(N/N=C/c2ccc(Br)o2)c2ccccc21,-15,?,40µM*,0%,-20,19%
COC(=O)CCC(=O)Nc1sc(C)c(C)c1C(N)=O,-5,?,2.8µM*,-15%,-1,?
CCC1CCCCN1CCCNC(=O)c1ccc2c(c1)sc1nc(-c3ccc(F)cc3)cn12 (stereo not given),·,-19%,13%[59 µM],3%,·,27%
CCCCCC(=O)N1CC2(CC(c3cccc(NC(=O)[C@@H]4CCC(=O)N4)c3)=NO2)C[C@@H]1C(N)=O (stereo not given in full),5,-24%,0%[12.7 µM],1%,5,13%
Nc1nc(Cl)nc2c1ncn2[C@@H]1O[C@H](CO)[C@@H](O)[C@H]1O,2,-8%,12%[59 µM],9%,9,25%
CCN(CC)C(=O)[C@H]1C[C@H](CC(=O)NC/C=C(\C)CCC=C(C)C)C(=O)N2CCc3c([nH]c4cc(-c5ccco5)ccc34)[C@]12C,-17,32µM*,·,·,-22,?
COc1ccc(NC(=S)NC(=O)/C=C/c2ccco2)cc1,-10,-15%,22µM*,?,-11,3%
Cc1cc(/C=N/NC(=O)c2ccccc2F)c(C)n1-c1ccccc1,-13,-20%,50µM*,-37%,-11,-7%
Cc1ccc(Nc2nnc(-c3ccc(C)c(S(=O)(=O)N4CCN(C)CC4)c3)c3ccccc23)c(C)c1,·,?,-32%[59 µM],-2%,·,13%
COC(=O)c1ccc2c(c1)C(C)(C)C(/C=C/c1ccc(OC)c(OC)c1OC)=[N+]2C,-1,56µM*,-5%[0.0925 µM],?,-3,-11%
